Bioassay records (PubChem BioAssay)
HTT ATP protect = Huntington cell model cytoprotection by ATP luminescence; PC12 HTT-Q103 induced, cytoprotection, ATP luminescence, 40 h; Potency, µM (top dose mostly 56.4 µM), hits mostly activators; hit rate 0.14% among 230,000; AID 1471; also: nearly all actives have a fitted effect of over 45% in size
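PC12 cells stably carrying ecdysone-inducible Htt exon 1 (Q103)–GFP were induced with 100 nM tebufenozide (final) alongside library compounds in a dose series. Cytoprotection was scored as retained ATP by ATPlite luminescence.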
CBFb-RUNX1 inh = inhibitors of human CBF-beta and RUNX1 interaction | 230,000 tested, under 10 active | Q01196+Q13951 | AlphaScreen CBFb-His/RUNX1-biotin binding, biochemical | Potency, µM (titrated, usually from 59.8 µM), hits mostly inhibitors
Target sequence (Q01196 whole entry, looked up): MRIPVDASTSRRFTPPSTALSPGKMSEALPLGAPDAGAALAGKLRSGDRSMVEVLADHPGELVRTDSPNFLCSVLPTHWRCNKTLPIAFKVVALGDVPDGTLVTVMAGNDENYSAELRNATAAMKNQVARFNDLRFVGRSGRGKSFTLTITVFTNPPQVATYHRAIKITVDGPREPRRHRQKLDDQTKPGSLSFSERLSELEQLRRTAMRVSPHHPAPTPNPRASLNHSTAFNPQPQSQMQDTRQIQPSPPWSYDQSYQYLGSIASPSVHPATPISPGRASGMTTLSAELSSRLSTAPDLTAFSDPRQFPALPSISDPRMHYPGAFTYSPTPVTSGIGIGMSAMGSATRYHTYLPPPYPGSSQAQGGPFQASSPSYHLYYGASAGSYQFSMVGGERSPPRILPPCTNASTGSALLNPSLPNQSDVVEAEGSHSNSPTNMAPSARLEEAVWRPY
Target sequence (Q13951 whole entry, looked up): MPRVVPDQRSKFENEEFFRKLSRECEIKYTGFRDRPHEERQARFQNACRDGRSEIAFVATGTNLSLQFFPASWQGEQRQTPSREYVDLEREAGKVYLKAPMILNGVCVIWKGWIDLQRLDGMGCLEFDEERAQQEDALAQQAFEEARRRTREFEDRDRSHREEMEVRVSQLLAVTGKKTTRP
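AlphaScreen proximity signal reports loss of binding between His-tagged CBF-beta and biotin-labelled RUNX1, each at 30 nM. Proteins are pre-associated for 20 minutes, compounds added for 15 minutes, then beads for 90 minutes, all at ambient temperature.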
PNC assembly inh = inhibitors of perinucleolar compartment assembly; PC3M PTB-GFP, PNC prevalence imaging, 16 h; hits give low values; activity change (PNC), negative = inhibition, % at 10 µM; hit rate 3.1% among 140,000;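 active = readout at or below -70, meaning at least 70% loss of cells showing the perinucleolar compartment, a nuclear body marking cancer cells; inconclusive = readout between -30 and a set limit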
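Read-out is percentage of cells bearing a perinucleolar compartment, from automated 20x imaging of fixed, Hoechst-stained PC3M PTB-GFP cells. Cells were seeded 4 h, then exposed 16 h to compound (23 nl of library stock) in duplicate plates.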
HTT aggregate = reduces HttQ103-GFP aggregates in PC12 cells; PC12 HttQ103-GFP aggregates, Acumen cytometry, 40 h; hit rate 1.1% among 220,000; Potency, µM (titrated, usually from 46.1 µM), most hits filed as inhibitors; AID 1688; also: nearly all actives have a fitted effect of over 60% in size
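Multiplexed with ATP-based cell death, this channel scores GFP aggregates in PC12 cells expressing inducible HTTex1-Q103-GFP. Induction used 100 nM tebufenozide; compounds were tested in concentration series.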
ALDH1A1 block = inhibitors of human aldehyde dehydrogenase 1A1 | P00352 | Potency, µM (series often up to 75.3 µM), most hits filed as inhibitors | AID 1030 | Purified ALDH1A1, NADH fluorescence, propionaldehyde substrate | hit rate 7.3% among 220,000; active = well fitted inhibition curve with a large enough effect, not every such curve was filed as active; inconclusive = small, poorly fitted or top-dose-only effect, or another doubt; inactive = no such curve, though single readings can be large or run the other way
HPGD inh = HPGD (human) dehydrogenase inhibition | AID 894 | P15428 | Potency, µM, most hits filed as inhibitors | purified HPGD, NADH fluorescence kinetic, PGE2 substrate | hit rate 4.3% among 150,000; active = well fitted inhibition curve with a large enough effect, not every such curve was filed as active; inconclusive = small, poorly fitted or top-dose-only effect, or another doubt; inactive = no such curve, though single readings can be large or run the other way
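20 nM HPGD preincubated 15 min at room temperature with compound in 50 mM Tris-HCl pH 8, 0.01% Tween 20. Started with 1 mM NAD+ and 30 uM prostaglandin E2; NADH fluorescence (360/450 nm) read 5 times over 30-s intervals, last minus first.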
A number is an active result; - = inactive; ? = inconclusive; . = no result shown; [ ] = another dose, or the depositor's remark. Shown are actives, neighbours in structure and some others; about 11% of the full set was active somewhere. Unless noted, calls follow the shape of the dose curve; as a rule, active = well fitted curve in the direction sought with a large enough effect; inconclusive = small, poorly fitted or top-dose-only effect, or another doubt; inactive = no such curve, though single readings can be large; an effect the other way counts as inactive or inconclusive.

SMILES | HTT ATP protect | CBFb-RUNX1 inh | PNC assembly inh | HTT aggregate | ALDH1A1 block | HPGD inh
O=c1oc(-c2cccnc2)nc2ccccc12 | - | - | - | - | - | -
CC(C)(c1ccccc1)c1ccc(OCCCN2CCNCC2)cc1 | -[10 µM] | - | . | -[9.22 µM] | 16µM | .
CC(NC(=O)CSC(=S)N(C)C)C12CC3CC(CC(C3)C1)C2 (configuration not stated) | -[10 µM] | - | - | - | 13µM | .
Cc1ccc(S(=O)(=O)Oc2ccc(/C=C3/N=C(c4ccccc4)OC3=O)cc2)cc1 | ? | - | - | - | 8.9µM | -
CCOC(=O)C(=O)/C(=C\N(C)C)c1onc(-c2c(F)cccc2Cl)c1C(=O)OC | -[10 µM] | - | - | - | - | 10µM
Cc1nc(NCc2ccccc2)c2nc(-c3ccccc3)n(C(C)CN(C)C)c2n1 (configuration not stated) | - | - | . | . | ? | -
c1ccc(CSc2nnc(-c3cccs3)o2)cc1 | -[10 µM] | - | - | -[9.22 µM] | - | 20µM
O=c1[nH]c(NCc2ccccc2)nc2c1CCCC2 | -[10 µM] | - | - | - | - | 13µM
Clc1ccc(OCCCN2CCCCC2)c(Br)c1 | -[10 µM] | - | - | - | - | -
CSc1ccccc1NC(=O)c1noc2c1CCC2 | -[10 µM] | ? | ? | - | 25µM | ?
COc1ccc(NC(=O)CNc2ccc(C#N)cc2)cc1 | - | - | . | - | 22µM | .
Cc1cccc(-n2c(Cn3nc(C)c([N+](=O)[O-])c3C)n[nH]c2=S)c1 | - | - | - | - | 25.1µM | -
Cc1cccc(Nc2nc(-c3ccccc3)c(C(=O)Nc3cccnc3)s2)c1 | -[10 µM] | - | - | 6.31µM | ? | ?
CCS(=O)(=O)Nc1cccc(C2=NN(S(=O)(=O)c3ccccc3)C(c3cccs3)C2)c1 (configuration not stated) | - | - | - | - | ? | -
COc1ccc(C(=O)c2c[nH]c(C(=O)NCC3CCCO3)c2)cc1 (configuration not stated) | - | - | - | ? | ? | 2µM
O=C(CSc1ccc(-c2ccc(F)cc2)nn1)NCC1CCCO1 (configuration not stated) | - | - | . | - | - | .
COc1ccc(-n2nc(C(=O)Nc3nc4ccc(OC)cc4s3)c3ccccc3c2=O)c(OC)c1 | -[10 µM] | - | - | - | 20µM | -
CC(C)c1cc(NC(=O)c2ccccc2)cc(C(C)C)c1O | - | ? | . | 11µM | - | .
Cc1ccc(S(=O)(=O)N(C)C)cc1NS(=O)(=O)c1ccc(Cl)s1 | -[0.074 µM] | - | - | - | ? | -
CCCCc1nnc(SCCSc2nnc(CCCC)n2N)n1N | - | - | - | - | 18µM | -
Cc1cccc2sc(NNC(=O)C3COc4ccccc4O3)nc12 (configuration not stated) | . | -[2.36 µM] | ? | - | - | 28.2µM
Cc1ccc(C)n1CCN1CCN(CC(=O)Nc2cc(C(F)(F)F)ccc2Cl)CC1 | - | - | - | - | 28µM | -
COc1cc([N+](=O)[O-])cc(/C=N/NC(=O)Cn2cncn2)c1O | -[10 µM] | . | . | -[9.22 µM] | . | .
COc1ccc(Oc2ncc3nc(CCc4ccccc4)c(=O)n(C[C@H]4CCCO4)c3n2)cc1 | - | . | . | . | ? | .
CNC1=C(N(C(C)=O)c2ccc(Br)cc2)C(=O)c2ccccc2C1=O | . | - | - | 11.2µM | - | -
SMILES | HTT ATP protect | CBFb-RUNX1 inh | PNC assembly inh | HTT aggregate | ALDH1A1 block | HPGD inh
[C-]#[N+]c1cc(-c2ccncc2)c(C)[nH]c1=O | ? | - | . | . | - | .
CN(C)CCN(c1ccccn1)c1ccccn1 | -[10 µM] | . | . | . | -[13.5 µM] | -
CCOc1ccc(Br)cc1/C(C)=N\NC1=NCCN1 | - | - | - | 13µM | - | -
O=C(O)CC(CC(=O)Nc1nncs1)c1ccccc1 (configuration not stated) | - | - | - | ? | - | -
O=c1cc(CNc2cc(Cl)ccc2Cl)nc2sccn12 | -[10 µM] | - | -113.0 | - | - | -
c1cc(-c2cnn3cc(-c4ccc(OCCN5CCCCC5)cc4)cnc23)ccn1 | . | - | . | . | . | .
Cc1cccc(NC(=S)N2CCOCC2)c1C | -[10 µM] | - | - | - | - | -
COCCn1c(=O)[nH]c2cc(C(=O)NCC3CCCO3)ccc2c1=O (configuration not stated) | - | - | - | - | ? | ?
